Tests used:
Experiment in all cases: PBM binding z-score (relative to random genomic background probes); higher = stronger binding; sequences stand for … in GC…GCGATTGACAGCGTAGAATGAAGG
[1] = system: FXR:RXRa (NR concentration 270 nM, RXRa partner concentration 90 nM)
In short: (§1)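 Binding buffer was PBS pH 7.4 with 2% milk, 0.02% Triton X-100, 1 mM DTT, 0.2 mg/mL BSA and 0.4 mg/ml salmon testes DNA. In it, ligand-free nuclear receptor dimers were incubated 1 h on custom Agilent 4×180K protein-binding microarrays carrying double-stranded probes. Antibodies against each partner (one per run) detected binding, and z-scores were calculated against random background probes after regression normalization of scanned fluorescence.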

[2] = system: LXRa:RXRa (NR concentration 270 nM, RXRa partner concentration 90 nM)
In short: as §1

[3] = system: LXRa homodimer (NR concentration 270 nM)
In short: as §1

[4] = system: LXRb:RXRa (NR concentration 270 nM, RXRa partner concentration 90 nM)
In short: as §1

[5] = system: LXRb homodimer (NR concentration 270 nM)
In short: as §1

[6] = system: PPARa:RXRa (NR concentration 270 nM, RXRa partner concentration 90 nM)
In short: as §1

[7] = system: PPARg:RXRa (NR concentration 180 nM, RXRa partner concentration 90 nM)
In short: as §1

[8] = system: PPARg:RXRa 270nM:90nM, anti-RXR (NR concentration 270 nM, RXRa partner concentration 90 nM)
In short: as §1

[9] = system: PPARg:RXRa 30nM:10nM, anti-RXR (NR concentration 30 nM, RXRa partner concentration 10 nM)
In short: as §1

[10] = system: PPARg:RXRa 90nM:30nM, anti-RXR (NR concentration 90 nM, RXRa partner concentration 30 nM)
In short: as §1

Sequence | PBM binding z-score [1] | PBM binding z-score [2] | PBM binding z-score [3] | PBM binding z-score [4] | PBM binding z-score [5] | PBM binding z-score [6] | PBM binding z-score [7] | PBM binding z-score [8] | PBM binding z-score [9] | PBM binding z-score [10]
CCTACTGGGCCATCAGGTCATTGACATCAACGTT | 2.17 | 1.67 | 1.29 | 2.01 | -0.379 | 2.7 | 3.12 | 3.54 | 1.46 | 2.55
TGAATGAGGTTAAAGATCAGGGCACGTGGCGTCG | 2.95 | 2.69 | 0.0826 | 1.81 | 0.456 | 4.53 | 5.69 | 6.11 | 4.67 | 6.24
CCTAGCAGGCCAATCTGGGTCACCCAAGGCTTGA | 0.68 | 1.16 | -0.385 | 0.427 | -0.863 | 3.04 | 2.45 | 2.51 | -0.13 | 1.89
ATCTCTAGGTAAGACTCCGTTCAGTGAAGAACGC | 0.49 | 0.425 | 0.698 | 0.0873 | 0.894 | -0.00199 | 0.087 | 0.169 | 0.111 | 0.441
TCTAGCAGGCCCGAGGGTCACTCAAGAGGTACGG | 0.726 | 0.983 | -0.649 | 1.04 | -1.35 | 1.96 | 0.501 | 1.33 | 1.57 | 1.42
ATCTCTCGGTAACCAAGTTCAGTGAATGCCGAAC | 0.00199 | 0.567 | 1.33 | 0.672 | 0.975 | 0.668 | -0.0283 | 0.289 | -0.287 | 0.0566
ACTTACGGGTTAACGAGGTTATAGCACGCGTATA | 2.07 | 2.74 | 0.54 | 2.31 | 0.221 | 3.12 | 1.66 | 2.16 | 0.682 | 1.49
TCTCGGAGGACAGGAAAGGTCAGAGCTCGACATC | 2.63 | 3.06 | 1.44 | 2.83 | -0.216 | 3.23 | 0.566 | 2.15 | 2.51 | 1.96
GCTGATAGGTCAGGTTGGTCAGCTAACGGGTACG | 2.43 | 2.19 | -0.0156 | 1.67 | 0.114 | 2.71 | 0.952 | 1.4 | -0.0509 | 0.754
TCGAGTAGGTTAGGGGCCTTCAGAATGGCGTCGA | -0.193 | -0.323 | -0.797 | -0.221 | -0.986 | 0.54 | 0.638 | 2.19 | 0.926 | 2.03
CGTCCAAGGTCAGCCGGTCAGTGAAAGCGACGTG | 5.37 | 3.63 | 0.364 | 2.5 | -0.165 | 4.18 | 2.43 | 3.24 | 0.459 | 1.79
CCTCGGAGGACAACAGGAGGTAAGAGCTGCCAGA | 0.127 | -0.463 | -0.208 | -0.701 | -0.983 | -0.345 | 0.154 | -0.624 | -0.764 | -0.831
